Test results taken from PubChem BioAssay (EPA / NIEHS).
Results filed as inconclusive are left out. Active and inactive are the calls of the source. How the source made its calls, unless noted: active means hit-call score of the fitted dose curve at least 0.9, where 1 is the maximum; inactive means score below 0.9.

Experiments:
[1] = read-out: Interleukin-8 (IL8), CXCL8 (gene 3576); assay: BSK_3C_IL8: BioMAP Diversity Plus: 3C Assay for Interleukin-8 (IL8) Biomarker Activity (AID 2283020); conditions: primary human endothelial cells (HUVEC); actives raise or lower the signal
In short: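 Primary human umbilical vein endothelial cells (3C system) were exposed to test chemical for 24 h, then IL-8 was quantified by ELISA. Responses were fitted bidirectionally against DMSO vehicle as baseline.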

[2] = read-out: Monokine induced gamma interferon (MIG), CXCL9 (gene 4283); assay: BSK_3C_MIG: BioMAP Diversity Plus: 3C Assay for Monokine induced gamma interferon (MIG) Biomarker Activity (AID 2283021); conditions: primary human endothelial cells (HUVEC); actives raise or lower the signal;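 on AC50: MIG protein level measured by immunoassay in the treated endothelial cultures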
In short: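 Primary human umbilical vein endothelial cells in the 3C system were exposed to chemical for 24 h, after which MIG was quantified by ELISA. Activity was fitted bidirectionally against DMSO as negative control and baseline.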

[3] = biological target: human Vitamin D Receptor (VDR), VDR (gene 7421) (UniProt P11473); assay: ATG_VDR_TRANS: Attagene TRANS-FACTORIAL HepG2 Assay for human Vitamin D Receptor (VDR) (AID 2283022; active means hit-call score of the fitted dose curve at least 0.9, where 1 is the maximum)
Chain of human Vitamin D Receptor (VDR), VDR (gene 7421) (P11473 whole entry, looked up, the tested form may be a part): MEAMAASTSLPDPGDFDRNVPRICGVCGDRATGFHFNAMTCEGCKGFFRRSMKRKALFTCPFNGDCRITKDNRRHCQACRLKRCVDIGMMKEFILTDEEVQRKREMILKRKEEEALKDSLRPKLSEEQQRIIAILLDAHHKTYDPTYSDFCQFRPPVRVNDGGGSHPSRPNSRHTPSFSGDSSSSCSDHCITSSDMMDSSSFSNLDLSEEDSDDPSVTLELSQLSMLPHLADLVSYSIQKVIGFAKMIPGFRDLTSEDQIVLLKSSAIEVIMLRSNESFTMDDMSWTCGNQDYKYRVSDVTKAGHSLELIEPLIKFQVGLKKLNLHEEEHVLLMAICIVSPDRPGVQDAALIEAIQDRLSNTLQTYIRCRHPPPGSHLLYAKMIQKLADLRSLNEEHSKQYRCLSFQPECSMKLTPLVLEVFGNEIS
In short: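 HepG2 cells were transiently transfected with GAL4-UAS reporter units and a chimeric VDR-Gal4 construct, then dosed for 24 hours. Reporter mRNA was quantified by RT-PCR, fluorescent labeling, HpaI digestion and capillary electrophoresis; gain of signal analysed vs DMSO.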

[4] = BSK_3C_SRB: Viability Assessment in the BioMAP Diversity Plus: 3C Assay (AID 2283023); conditions: primary human endothelial cells (HUVEC);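 further: fitted both ways against DMSO so a hit may be signal rise or drop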
In short: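 Human umbilical vein endothelial cells in the 3C system, treated 24 h. Total protein measured by 0.1% sulforhodamine B staining after 10% TCA fixation, read at 560 nm; bidirectional fit versus DMSO.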

[5] = read-out: Matrix Metallopeptidase 1 (MMP1), MMP1 (gene 4312); assay: BSK_BE3C_MMP1: BioMAP Diversity Plus: BE3C Assay for Matrix Metallopeptidase 1 (MMP1) Biomarker Activity (AID 2283024); conditions: primary human bronchial epithelial cells; actives raise or lower the signal
In short: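 Primary human bronchial epithelial cells were dosed with test chemicals, and MMP1 levels were measured by ELISA 24 h later. Data were fitted bidirectionally against DMSO as the negative control and activity baseline.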

[6] = BSK_3C_Vis: BioMAP Diversity Plus: 3C Assay for Morphology Visualization (AID 2283025); conditions: primary human endothelial cells (HUVEC);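 further: fitted both ways so gain or loss versus DMSO counts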
In short: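 Human umbilical vein endothelial cells in the 3C system were imaged by light microscopy 24 h after chemical dosing to record cell morphology. Activity was fitted bidirectionally against DMSO as negative control and baseline; the endpoint serves as a background control.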

[7] = read-out: Pselectin, SELP (gene 6403); assay: BSK_4H_Pselectin: BioMAP Diversity Plus: 4H Assay for Pselectin Biomarker Activity (AID 2283026); conditions: primary human endothelial cells (HUVEC); actives raise or lower the signal
In short: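 Primary human umbilical vein endothelial cells were exposed to test chemical for 24 h, then cell-surface P-selectin was quantified by ELISA. Activity was fitted bidirectionally against DMSO as negative control and baseline.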

[8] = BSK_4H_SRB: Viability Assessment in the BioMAP Diversity Plus: 4H Assay (AID 2283027); conditions: primary human endothelial cells (HUVEC);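 further: cells exposed to compound for 24 h before staining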;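 on AC50: curves fitted both ways versus DMSO so AC50 may be loss or gain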
In short: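 Absorbance at 560 nm of SRB-stained total protein served as the viability read-out in confluent primary human umbilical vein endothelium 24 h after chemical treatment. Curves were fitted bidirectionally against DMSO as negative control.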

[9] = BSK_BE3C_SRB: Viability Assessment in the BioMAP Diversity Plus: BE3C Assay (AID 2283028); conditions: primary human bronchial epithelial cells;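 on AC50: fitted both ways so AC50 may mark signal gain or loss versus DMSO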
In short: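 Human bronchial epithelial primary cells in confluent culture, 24 h after chemical dosing; total protein by 0.1% SRB staining after 10% TCA fixation, read at 560 nm. Bidirectional fitting versus DMSO baseline.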

[10] = read-out: Thrombomodulin, THBD (gene 7056); assay: BSK_3C_Thrombomodulin: BioMAP Diversity Plus: 3C Assay for Thrombomodulin Biomarker Activity (AID 2283029); conditions: primary human endothelial cells (HUVEC); actives raise or lower the signal
In short: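 Primary human umbilical vein endothelial cells (3C system) were exposed to chemical for 24 h, then thrombomodulin levels were measured by ELISA. Activity was fitted bidirectionally against the DMSO negative control as baseline.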

Row | SMILES | outcome [1] | outcome [2] | outcome [3] | outcome [4] | outcome [5] | outcome [6] | outcome [7] | outcome [8] | outcome [9] | outcome [10] | AC50 [7] | AC50 [1] | AC50 [2] | AC50 [4] | AC50 [6] | AC50 [8] | AC50 [9] | AC50 [5]
1 | Nc1cc2c3c(c1)C(c1ccccc1)=N[C@@H](NC(=O)c1cccnc1)C(=O)N3CC2 | inactive | inactive | inactive | inactive | inactive | inactive | inactive | inactive | inactive | inactive |  |  |  |  |  |  |  | 
2 | O=S(=O)(F)C(F)(F)C(F)(F)C(F)(F)C(F)(F)C(F)(F)C(F)(F)C(F)(F)C(F)(F)F | inactive | inactive | inactive | inactive | inactive |  | inactive | inactive | inactive | inactive |  |  |  |  |  |  |  | 
3 | CCCCc1ccccc1 | inactive | inactive |  | inactive | inactive | inactive | inactive | inactive | inactive | inactive |  |  |  |  |  |  |  | 
4 | CCOP(=S)(OCC)SCSc1ccc(Cl)cc1 | inactive | inactive |  | inactive | inactive | inactive |  | inactive | inactive | inactive | 12.6 µM (active) |  |  |  |  |  |  | 
5 | O=[N+]([O-])c1ccc(Cl)c(Cl)c1 | inactive | inactive |  | inactive | inactive | inactive | inactive | inactive | inactive | inactive |  |  |  |  |  |  |  | 
6 | NC(=O)C(F)(F)C(F)(F)F | inactive | inactive | inactive | inactive | inactive |  | inactive | inactive | inactive | inactive |  |  |  |  |  |  |  | 
7 | c1cc2c3c(cccc3c1)CC2 | inactive | inactive |  | inactive | inactive | inactive | inactive | inactive | inactive | inactive |  |  |  |  |  |  |  | 
8 | Cc1ccc(N)cc1N | inactive | inactive |  | inactive | inactive | inactive | inactive | inactive | inactive | inactive |  |  |  |  |  |  |  | 
9 | ClC(Cl)=C(c1ccc(Cl)cc1)c1ccccc1Cl |  |  | inactive |  | inactive |  |  |  |  | inactive | 10.6 µM (active) | 11.8 µM (active) | 29.2 µM (active) | 7.99 µM (active) | 14.4 µM (active) | 12.6 µM (active) | 10.5 µM (active) | 
10 | Cc1ccc(O)cc1C | inactive | inactive |  | inactive | inactive | inactive | inactive | inactive | inactive | inactive |  |  |  |  |  |  |  | 
11 | Nc1ccc2ccccc2c1 | inactive | inactive |  | inactive |  | inactive | inactive | inactive | inactive | inactive |  |  |  |  |  |  |  | 2.92 µM (active)
12 | CSC(C)(C)C=NO | inactive | inactive | inactive | inactive | inactive | inactive | inactive | inactive | inactive | inactive |  |  |  |  |  |  |  | 
13 | O=C(O)C(F)(F)OC(F)(F)C(F)(F)OC(F)(F)C(=O)O | inactive | inactive | inactive | inactive | inactive |  | inactive | inactive | inactive | inactive |  |  |  |  |  |  |  | 
14 | O=C(O)C1C(C(=O)O)C2(Cl)C(Cl)=C(Cl)C1(Cl)C2(Cl)Cl (stereo unspecified) | inactive | inactive |  | inactive | inactive | inactive | inactive | inactive | inactive | inactive |  |  |  |  |  |  |  | 
15 | CCCCN(CCCC)N=O | inactive | inactive |  | inactive | inactive | inactive | inactive | inactive | inactive | inactive |  |  |  |  |  |  |  | 
16 | [N-]=[N+]=[N-] | inactive | inactive |  | inactive | inactive | inactive | inactive | inactive | inactive | inactive |  |  |  |  |  |  |  | 
17 | Cc1ccc2c(c1N)C(=O)c1ccccc1C2=O | inactive | inactive |  |  | inactive |  | inactive | inactive | inactive | inactive |  |  |  | 4.25 µM (active) | 13.6 µM (active) |  |  | 
